Reference: PubChem BioAssay AID1159580 (chemical genetic matrix, 2015)
Screen size: about 5,500 compounds; about 2,000 (36%) were called active. Inconclusive results (about 18%) are left out. Cut-off read from the data, not from the text of the source: active = normalized growth mostly below about 0.91 (no sharp cut-off); inconclusive = no clear call, values can overlap the other calls; inactive = mostly above about 0.92. The list shows a part of the results.

Test: chemical genetic growth profiling, strain panel (AID 1159580);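 note: tested at 20 µM; growth read once vehicle control cultures reached saturation at 30 °C; 1 = growth at the plate median or of vehicle wells; lower values mean less growth of the strain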
Conditions: growth OD
[1] = S. cerevisiae deletion strains, locus YHR030C, strain SLT2, stronger effect = lower value
[2] = S. cerevisiae deletion strains, locus YHR079C, strain IRE1, stronger effect = lower value
[3] = S. cerevisiae deletion strains, locus YJL095W, strain BCK1, stronger effect = lower value
[4] = S. cerevisiae deletion strains, locus YJR066W, strain TOR1, stronger effect = lower value
[5] = S. cerevisiae deletion strains, locus YLR113W, strain HOG1, stronger effect = lower value
[6] = S. cerevisiae deletion strains, locus YNL183C, strain NPR1, stronger effect = lower value
[7] = S. cerevisiae deletion strains, locus YOR231W, strain MKK1, stronger effect = lower value
[8] = S. cerevisiae deletion strains, locus YPL256C, strain CLN2, stronger effect = lower value
[9] = S. cerevisiae deletion strains, locus YDR150W, strain NUM1, stronger effect = lower value
[10] = S. cerevisiae deletion strains, locus YGR229C, strain SMI1, stronger effect = lower value
[11] = S. cerevisiae deletion strains, locus YPL055C, strain LGE1, stronger effect = lower value
[12] = S. cerevisiae deletion strains, locus YPL241C, strain CIN2, stronger effect = lower value
[13] = S. cerevisiae deletion strains, locus YDL101C, strain DUN1, stronger effect = lower value

Measured: normalized growth

COC(=O)C(c1ccccc1)C1CCCCN1 (stereo unspecified)
inactive: [1] 0.978 | [2] 0.975 | [3] 0.974 | [4] 0.934 | [5] 0.95 | [6] 0.891 | [7] 0.971 | [8] 0.972

O=C(NCCNCC(O)COc1ccc(O)cc1)N1CCOCC1 (stereo unspecified)
inactive: S. cerevisiae deletion strains, locus YAL040C, strain CLN3, stronger effect = lower value 0.976 | S. cerevisiae deletion strains, locus YCL061C, strain MRC1 (second series), stronger effect = lower value 1 | [9] 0.993 | S. cerevisiae deletion strains, locus YDR363W, strain ESC2, stronger effect = lower value 1.01 | S. cerevisiae deletion strains, locus YER002W, strain NOP16, stronger effect = lower value 1.02 | [10] 1.02 | S. cerevisiae deletion strains, locus YMR307W, strain GAS1, stronger effect = lower value 0.997 | S. cerevisiae deletion strains, locus YNL128W, strain TEP1, stronger effect = lower value 0.998 | S. cerevisiae deletion strains, locus YNL175C, strain NOP13, stronger effect = lower value 0.998 | S. cerevisiae deletion strains, locus YNL197C, strain WHI3, stronger effect = lower value 0.993 | S. cerevisiae deletion strains, locus YNL224C, strain SQS1, stronger effect = lower value 0.997 | S. cerevisiae deletion strains, locus YOR083W, strain WHI5 (second series), stronger effect = lower value 1.01 | [11] 1.02 | [12] 1

Cc1ccc(OS(=O)(=O)c2ccc(Cl)cc2)c([N+](=O)[O-])n1
inactive: S. cerevisiae deletion strains, locus YAL013W, strain DEP1, stronger effect = lower value 0.965 | S. cerevisiae deletion strains, locus YBR229C, strain ROT2, stronger effect = lower value 0.987 | [13] 0.932 | S. cerevisiae deletion strains, locus YDL134C, strain PPH21, stronger effect = lower value 0.968 | [9] 0.833 | S. cerevisiae deletion strains, locus YEL061C, strain CIN8, stronger effect = lower value 0.964 | S. cerevisiae deletion strains, locus YGR078C, strain PAC10, stronger effect = lower value 0.931 | [10] 0.978 | [1] 0.775 | S. cerevisiae deletion strains, locus YHR087W, strain rtc3, stronger effect = lower value 0.975 | S. cerevisiae deletion strains, locus YJR043C, strain POL32, stronger effect = lower value 0.945 | S. cerevisiae deletion strains, locus YJR075W, strain HOC1, stronger effect = lower value 0.917 | S. cerevisiae deletion strains, locus YKL190W, strain CNB1, stronger effect = lower value 0.968 | S. cerevisiae deletion strains, locus YLR039C, strain RIC1, stronger effect = lower value 0.895 | S. cerevisiae deletion strains, locus YLR058C, strain SHM2 (second series), stronger effect = lower value 0.988 | S. cerevisiae deletion strains, locus YLR085C, strain ARP6, stronger effect = lower value 0.875 | S. cerevisiae deletion strains, locus YLR262C, strain YPT6, stronger effect = lower value 0.908 | S. cerevisiae deletion strains, locus YML094W, strain GIM5, stronger effect = lower value 0.953 | S. cerevisiae deletion strains, locus YMR219W, strain ESC1, stronger effect = lower value 0.973 | S. cerevisiae deletion strains, locus YMR263W, strain SAP30, stronger effect = lower value 0.95 | S. cerevisiae deletion strains, locus YNL153C, strain GIM3, stronger effect = lower value 0.936 | S. cerevisiae deletion strains, locus YNL298W, strain CLA4 (second series), stronger effect = lower value 0.915 | S. cerevisiae deletion strains, locus YNL322C, strain KRE1, stronger effect = lower value 0.976 | S. cerevisiae deletion strains, locus YNR030W, strain Alg12, stronger effect = lower value 0.943 | [11] 0.962 | [12] 0.943 | S. cerevisiae deletion strains, locus YPR135W, strain CTF4, stronger effect = lower value 0.877 | S. cerevisiae strains, strain wild type, stronger effect = lower value 0.949

Cc1ccc(OS(=O)(=O)c2c(Cl)sc(Cl)c2Br)c([N+](=O)[O-])n1
inactive: S. cerevisiae deletion strains, locus YAR019C, strain CDC15, stronger effect = lower value 0.964 | S. cerevisiae deletion strains, locus YBL105C, strain PKC1, stronger effect = lower value 0.964 | S. cerevisiae deletion strains, locus YBR135W, strain CKS1, stronger effect = lower value 0.968 | S. cerevisiae deletion strains, locus YBR136W, strain MEC1, stronger effect = lower value 0.967 | S. cerevisiae deletion strains, locus YBR160W, strain CDC28, stronger effect = lower value 0.963 | S. cerevisiae deletion strains, locus YDL017W, strain CDC7, stronger effect = lower value 0.957 | S. cerevisiae deletion strains, locus YDL028C, strain MPS1, stronger effect = lower value 0.972 | [13] 0.956 | S. cerevisiae deletion strains, locus YDL108W, strain KIN28, stronger effect = lower value 0.965 | S. cerevisiae deletion strains, locus YDL132W, strain cdc53, stronger effect = lower value 0.961 | S. cerevisiae deletion strains, locus YDL214C, strain PRR2, stronger effect = lower value 0.962 | S. cerevisiae deletion strains, locus YDR052C, strain DBF4, stronger effect = lower value 0.968 | S. cerevisiae deletion strains, locus YDR054C, strain cdc34, stronger effect = lower value 0.956 | S. cerevisiae deletion strains, locus YDR226W, strain ADK1, stronger effect = lower value 0.953 | S. cerevisiae deletion strains, locus YDR477W, strain SNF1, stronger effect = lower value 0.97 | S. cerevisiae deletion strains, locus YER123W, strain YCK3, stronger effect = lower value 0.952 | S. cerevisiae deletion strains, locus YER133W, strain GLC7, stronger effect = lower value 0.975 | S. cerevisiae deletion strains, locus YFL009W, strain cdc4, stronger effect = lower value 0.961 | S. cerevisiae deletion strains, locus YFL029C, strain CAK1, stronger effect = lower value 0.96 | S. cerevisiae deletion strains, locus YFR003C, strain YPI1, stronger effect = lower value 0.961 | S. cerevisiae deletion strains, locus YFR019W, strain FAB1, stronger effect = lower value 0.98 | S. cerevisiae deletion strains, locus YFR028C, strain CDC14, stronger effect = lower value 0.965 | S. cerevisiae deletion strains, locus YGR040W, strain KSS1, stronger effect = lower value 0.972 | S. cerevisiae deletion strains, locus YGR052W, strain FMP48, stronger effect = lower value 1 | S. cerevisiae deletion strains, locus YGR092W, strain DBF2, stronger effect = lower value 0.951 | [1] 0.961 | [2] 0.929 | S. cerevisiae deletion strains, locus YHR082C, strain KSP1, stronger effect = lower value 1.07 | S. cerevisiae deletion strains, locus YHR205W, strain SCH9, stronger effect = lower value 0.953 | S. cerevisiae deletion strains, locus YIL147C, strain SLN1, stronger effect = lower value 0.966 | [3] 0.968 | S. cerevisiae deletion strains, locus YJL128C, strain PBS2, stronger effect = lower value 0.909 | S. cerevisiae deletion strains, locus YJL157C, strain FAR1, stronger effect = lower value 0.96 | S. cerevisiae deletion strains, locus YJR016C, strain ILV3, stronger effect = lower value 0.965 | S. cerevisiae deletion strains, locus YJR066W, strain TOR1 (second series), stronger effect = lower value 0.956 | [4] 1.02 | S. cerevisiae deletion strains, locus YKL048C, strain ELM1, stronger effect = lower value 0.965 | S. cerevisiae deletion strains, locus YKL067W, strain YNK1, stronger effect = lower value 0.959 | S. cerevisiae deletion strains, locus YKL101W, strain HSL1, stronger effect = lower value 0.979 | S. cerevisiae deletion strains, locus YKL193C, strain SDS22, stronger effect = lower value 0.963 | S. cerevisiae deletion strains, locus YKL203C, strain TOR2, stronger effect = lower value 0.991 | S. cerevisiae deletion strains, locus YLR133W, strain CKI1, stronger effect = lower value 0.968 | S. cerevisiae deletion strains, locus YLR403W, strain SFP1, stronger effect = lower value 0.967 | S. cerevisiae deletion strains, locus YML070W, strain DAK1, stronger effect = lower value 0.959 | S. cerevisiae deletion strains, locus YMR001C, strain CDC5, stronger effect = lower value 0.957 | S. cerevisiae deletion strains, locus YMR205C, strain PFK2 (second series), stronger effect = lower value 0.971 | S. cerevisiae deletion strains, locus YMR277W, strain FCP1, stronger effect = lower value 0.961 | S. cerevisiae deletion strains, locus YNL006W, strain LST8, stronger effect = lower value 0.962 | S. cerevisiae deletion strains, locus YNL020C, strain ARK1, stronger effect = lower value 0.971 | S. cerevisiae deletion strains, locus YNL161W, strain CBK1, stronger effect = lower value 0.968 | [6] 1.01 | S. cerevisiae deletion strains, locus YNL207W, strain RIO2, stronger effect = lower value 0.955 | S. cerevisiae deletion strains, locus YNL222W, strain SSU72, stronger effect = lower value 0.971 | S. cerevisiae deletion strains, locus YNL307C, strain MCK1 (second series), stronger effect = lower value 0.965 | S. cerevisiae deletion strains, locus YOL078W, strain AVO1, stronger effect = lower value 0.967 | S. cerevisiae deletion strains, locus YOL136C, strain PFK27, stronger effect = lower value 0.957 | S. cerevisiae deletion strains, locus YOR061W, strain CKA2, stronger effect = lower value 0.962 | S. cerevisiae deletion strains, locus YOR119C, strain RIO1, stronger effect = lower value 1.04 | [7] 0.942 | S. cerevisiae deletion strains, locus YOR329C, strain SCD5, stronger effect = lower value 0.959 | S. cerevisiae deletion strains, locus YPL031C, strain PHO85, stronger effect = lower value 0.959 | S. cerevisiae deletion strains, locus YPL153C, strain RAD53, stronger effect = lower value 0.963 | S. cerevisiae deletion strains, locus YPL204W, strain HRR25, stronger effect = lower value 0.978 | S. cerevisiae deletion strains, locus YPL209C, strain IPL1, stronger effect = lower value 0.963 | [8] 0.92 | S. cerevisiae deletion strains, locus YPR025C, strain CCL1, stronger effect = lower value 0.964 | S. cerevisiae deletion strains, locus YPR106W, strain ISR1, stronger effect = lower value 0.961 | S. cerevisiae deletion strains, locus YPR111W, strain DBF20, stronger effect = lower value 0.948 | S. cerevisiae deletion strains, strain NNK1, stronger effect = lower value 0.956 | S. cerevisiae deletion strains, strain TSCII, stronger effect = lower value 0.957
active: [5] 0.818
